From PubChem
Most compounds without a hit are left out; they make up all but 1.6% or so of the library.
PolyA inh: blocks polyadenylation in yeast reporter cells. AID 1875. 0.02% of 300,000 active. activity score, % at 12 µM. S. cerevisiae SKY197-pL101 polyadenylation reporter, beta-gal luminescence; efflux-impaired pdr1/pdr3 knockout yeast; score 100 = 6 SD above DMSO;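 active = lowest replicate activity score at least 50, where 100 means six control SD above control mean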;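 note: yeast exposed to compound for 9 h at 30 °C; higher score means more reporter readthrough which indicates perturbed polyadenylation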
HTR5A inv ag: HTR5A inverse agonism, opioid heterodimer counter-screen; P47898; HTR5A cell line, luminescence; inhibition, % at 9.3 µM; 0.083% of 340,000 active; AID 504634; in the data active = inhibition mostly above about 23%, no sharp cut-off; inactive = mostly below about 18%;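 note: 0% = cells with DMSO and 100% = no-cell wells with DMSO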
Target sequence (P47898 whole entry, looked up): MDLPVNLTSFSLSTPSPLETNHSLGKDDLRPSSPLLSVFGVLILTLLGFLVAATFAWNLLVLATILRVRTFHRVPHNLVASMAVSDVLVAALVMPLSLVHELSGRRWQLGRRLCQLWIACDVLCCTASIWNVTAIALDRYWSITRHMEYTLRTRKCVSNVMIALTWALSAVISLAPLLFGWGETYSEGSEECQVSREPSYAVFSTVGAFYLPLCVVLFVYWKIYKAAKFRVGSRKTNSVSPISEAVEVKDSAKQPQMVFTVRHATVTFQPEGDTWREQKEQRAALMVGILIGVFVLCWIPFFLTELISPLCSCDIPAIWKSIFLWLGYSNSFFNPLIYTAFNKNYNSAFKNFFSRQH
NALP1 yeast inh: blocks the NALP1 inflammasome reconstituted in yeast; S. cerevisiae NALP1/ASC/caspase-1 growth, X-gal OD620, 72 h; inhibition, % at 10 µM; 0.61% of 280,000 active; in the data active = inhibition mostly above about 24%, no sharp cut-off; inactive = mostly below about 32%
HTR5A ag: counter-screen for OPRM1-OPRD1 agonists: human HTR5A agonism; HTR5A agonist assay, luminescence, cell-based; activation, % at 9.3 µM; 0.61% of 340,000 active; AID 504692; in the data active = activation mostly above about 9.5%, no sharp cut-off; inactive = mostly below about 7.6%;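 note: 0% = cells with vehicle only and 100% = reference agonist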
MOR-DOR ag: agonists of human mu-delta opioid receptor heterodimerization | cells, OPRM1-OPRD1 heterodimerization, luminescence | activation, % at 9.3 µM | 0.3% of 340,000 active | P35372+P41143 | AID 504326; in the data active = activation above about 18%;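 note: 0% = vehicle-treated cells and 100% = reference agonist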
MOR-DOR inv ag: inverse agonists of human mu-delta opioid receptor heterodimerization. P35372+P41143. cell-based MOR-DOR heterodimer luminescence, inverse agonism. inhibition, % at 9.3 µM. 0.21% of 340,000 active; in the data active = inhibition above about 22%, passing the limit was not always enough;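 note: 0% = cells with DMSO and 100% = wells without cells with DMSO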
OPRM1-D1 inv cf: OPRM1-OPRD1 heterodimer inverse agonism, confirmation; cells expressing OPRM1/OPRD1 heterodimer, luminescence; AID 504900; inhibition, % at 9.3 µM; 20% of 580 active; shares compounds with MOR-DOR inv ag; in the data active = inhibition above about 32%;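 note: 0% = cells with DMSO and 100% = wells lacking cells with DMSO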
HTR5A inv count: inverse agonist of human HTR5A in OPRM1-OPRD1 counter-screen; shares compounds with MOR-DOR inv ag; HTR5A-expressing cells, luminescence, inverse agonism; inhibition, % at 9.3 µM; 580 tested, under 10 active; call rule not given here;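 note: 0% = cells with DMSO and 100% = no-cell wells with DMSO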
The depositor's hits bear a star; i = inactive; . = not tested or not shown.

SMILES	PolyA inh	HTR5A inv ag	NALP1 yeast inh	HTR5A ag	MOR-DOR ag	MOR-DOR inv ag	OPRM1-D1 inv cf	HTR5A inv count
COc1cc(NC(=O)c2cc([N+](=O)[O-])ccc2NC(=O)CN2CCN(c3ccccn3)CC2)cc(OC)c1	12.5	-5.2	2.5	-3.5	-3.3	17.8	.	.
COc1ccccc1NC(=O)Cn1c(=O)sc2ccccc21	-7.2	-26.5	1.0	0.3	-1.8	10.3	.	.
COc1ccc(/C=C2\CCc3ccccc3C2=O)cc1O	18.8	-16.7	6.2	6.2	-1.2	6.5	.	.
C=CCN(C(=O)CNC(=O)c1cccs1)C(C(=O)NC1CCCCC1)c1cccnc1 (stereo unspecified)	9.9	-6.5	-12.5	2.7	-2.6	12.8	.	.
COc1ccc(C)cc1NC(=O)c1nnn(Cc2cccc(C(F)(F)F)c2)c1N	-7.9	-17.3	-3.1	0.5	6.5	-41.0	.	.
CN(C)c1nc(=NCc2cccs2)ss1	.	1.9	.	-0.5	-12.0	58.6*	29.6	19.6
COc1ccc(C2c3ccc(O)cc3Oc3ncn4nc(-c5ccccn5)nc4c32)cc1OC (stereo unspecified)	12.8	-0.2	16.3	0.1	-2.7	14.1	.	.
O=C(Cn1nnc2ccccc21)OCC(=O)c1ccc(Cl)c(Cl)c1	-3.2	11.9	0.0	-3.3	-13.2	71.2*	-105.9	-22.7
CCS(=O)(=O)N1CCC(C(=O)OCC(=O)c2ccc(Br)cc2)CC1	-7.5	6.0	.	-2.7	-7.0	35.2*	1.4	-2.1
CC(C)(C)c1ccc(S(=O)(=O)/N=C2\C=C(NS(=O)(=O)c3ccccc3)C(=O)c3ccccc32)cc1	-9.6	13.5	10.8	-5.6	-5.8	32.1*	-24.6	-78.7
N#CC(C#N)=C1C=CC=CN1/C(=C\c1ccco1)C(=O)c1ccc(Cl)cc1	.	25.1	3.3	-5.9	-6.5	33.7*	-359.7	-11.3
O=C(c1ccc2c(=O)n(C3CCCC3)c(=S)[nH]c2c1)N1CCN(C2CCCCC2)CC1	-9.7	-11.6	3.7	4.2	-1.3	5.5	.	.
O=C(Nc1ccncc1)C1c2ccccc2Oc2ccccc21	-11.7	0.5	-4.8	-2.0	-6.9	35.7*	11.1	5.8
O=C(Nc1ccc(F)cc1)c1ccc(C(=O)N2CCOCC2)cc1	7.8	9.0	.	0.3	-2.6	14.5	.	.
CCOC(=O)CN1C(=O)C(=O)c2cccc(C)c21	-2.6	24.5	11.5	-8.7	-14.6	75.4*	i	-107.6
COc1ccc(-n2c(Cc3cccn3C)nnc2SCC(=O)Nc2cccc(OC)c2)cc1	-13.5	4.8	17.3	-1.8	-0.2	0.9	.	.
COC(=O)c1[nH]c(=O)c2ccccc2c1O	-0.8	12.2	7.3	-4.9	-10.1	42.3*	-151.7	-7.5
Cc1ccc(-n2c(C)cc(/C=C3/SC(=O)N(CC(=O)N4CCOCC4)C3=O)c2C)nc1	2.3	.	20.5	.	.	.	.	.
COc1ccccc1C(CNC(=O)C1CC(=O)N(Cc2ccc(C)cc2)C1)N1CCCC1 (stereo unspecified)	-18.9	11.3	.	-4.3	0.6	-3.8	.	.
Cc1ccc(C(=O)Nc2ccccc2[N+](=O)[O-])cc1S(=O)(=O)N1CCOCC1	1.8	-2.8	-0.5	1.7	-5.5	39.0*	-430.2	4.8
CC(C)c1ccc(C(CC(=O)O)N2Cc3ccccc3C2=O)cc1 (stereo unspecified)	-6.1	1.2	14.4	-0.3	0.0	0.1	.	.
Cc1cc(C(=O)NNc2ccc(C)c(C)c2)no1	5.3	9.3	9.2	-2.8	-11.5	57.8*	-36.1	-27.4
O=[N+]([O-])c1ccc(Sc2ccccn2)nc1	-19.2	20.9	34.0	5.4	-1.2	5.8	.	.
O=C(Nc1ccc(Cl)cn1)c1cc2c(s1)-c1ccccc1OC2	6.3	0.1	-1.9	-6.5	-1.0	5.1	.	.
O=C(COC(=O)C1CCN(S(=O)(=O)c2cccs2)CC1)c1cc2ccccc2o1	4.5	10.1	-13.0	-5.8	-9.6	58.0*	-254.0	-18.6
SMILES	PolyA inh	HTR5A inv ag	NALP1 yeast inh	HTR5A ag	MOR-DOR ag	MOR-DOR inv ag	OPRM1-D1 inv cf	HTR5A inv count
COc1ccccc1C(=O)CN1C(=O)NC2(CCc3ccccc32)C1=O (stereo unspecified)	23.1	-4.2	.	1.6	-0.6	4.2	.	.
N#CC(C#N)=C1C=CC=CN1/C(=C\c1ccco1)C(=O)c1ccc(-c2ccccc2)cc1	.	6.0	26.1	-3.5	-2.9	14.5	.	.
Cc1ccc(OCCN2C(=O)C(=O)c3cccc(C)c32)cc1	-10.1	1.5	5.8	-0.5	-7.8	42.3*	-29.1	-15.1
CC(=O)NC(c1ccc(Cl)cc1)c1c(O)ccc2ccc(O)cc12 (stereo unspecified)	-5.0	9.8	9.3	-3.6	-6.6	33.0*	-18.5	1.9
CC(c1ccccc1)N1CCN(C(=O)CCl)CC1 (stereo unspecified)	-17.2	1.1	-11.4	-0.4	-1.8	9.4	.	.
COc1ccc(Cl)cc1NC(=O)C(C)OC(=O)Cn1cc(C(F)(F)F)ccc1=O (stereo unspecified)	.	0.4	.	-0.2	-2.9	11.6	.	.
CC(=O)NNC(=S)NC(=O)C(c1ccccc1)c1ccccc1	-0.7	20.4	6.0	-7.8	-3.9	19.7	.	.
COc1cc(/C=N/n2cnnc2)ccc1Oc1nc(Cl)ncc1F	-6.8	8.7	8.5	-3.4	-1.0	4.7	.	.
Cc1ccc(S(=O)(=O)/N=C2\C=C(NS(=O)(=O)c3ccccc3)C(=O)c3ccccc32)c(C)c1	.	22.4	.	-6.2	-5.7	29.7*	-6.8	-5.5
Fc1ccc(C2CCCN2Cc2nc(Cc3ccccc3)no2)cc1 (stereo unspecified)	-6.7	14.1	-6.0	1.0	1.5	-7.9	.	.
O=C1c2ccsc2SCCN1Cc1ccc(Cl)cc1	-18.2	-6.7	-4.9	2.2	-3.2	14.7	.	.
Cc1ccc(-c2nn(-c3ccc(F)cc3)cc2C(=O)NCCCN2CCCC2=O)cc1	.	-3.7	.	1.2	-0.9	5.6	.	.
O=[N+]([O-])c1ccc2nc[nH]c2c1	.	-21.5	.	5.6	-0.3	1.5	.	.
CCOc1ccc(NS(=O)(=O)c2ccc(C(=O)NCC(c3ccc(OC)cc3)N3CCCC3)cc2)cc1 (stereo unspecified)	0.0	5.5	.	-1.7	-4.0	25.7*	3.9	-0.9
CCOc1ccc2nc(-c3cc(NC(C)=O)ccc3O)sc2c1	26.5	7.2	11.2	1.4	-3.8	27.0*	-12.9	-10.6
CC(CN1C(C)CCCC1C)OC(=O)c1ccccc1F (stereo unspecified)	2.5	2.6	8.6	-0.7	-2.0	11.5	.	.
CCOC(=O)C1(CCCc2ccccc2)CCN(C(=O)CCc2cnn(C)c2)CC1	3.7	4.3	-4.7	-2.1	0.4	-2.7	.	.
